# According to PubChem BioAssay AID504714 (Sanford-Burnham Center for Chemical Genomics, 2011):
# Out of some 1,000 compounds screened, fewer than 10 were called active. Only a sample is shown. Values without a mark were called inactive. No rule for the calls is given here.
# Test: uracil-DNA glycosylase inhibition, oligo cleavage readout – biochemical, single concentration, fluorescence, FAM/TAMRA oligo, counter-screen for APOBEC3A inhibitor project, confirmation (AID 504714)
# Conditions: UDG counterscreen, at 20 µM, active compounds read high
row,Structure (SMILES),inhibition [%]
1,CCCN1C2=C(C(=O)CCC2)C(c2ccc(O)c(Br)c2)C2=C1CCCC2=O,0.9
2,COc1ccc(CNc2nnnn2C)cc1,-2.73
3,CCN1C(=NCC(C)C)N[C@@H](CCc2ccccc2)[C@H](C(=O)NCC(C)C)[C@H]1C,-1.61
4,COC(=O)C[n+]1cccc2ccccc21,-1.97
5,N#Cc1ccsc1NC(=O)CN1CCN(S(=O)(=O)c2cc(Cl)ccc2Cl)CC1,-0.63
6,COc1ccc(Br)cc1CN(C)C(=O)C1CC(=O)N(C2CCCC2)C1 (centres undefined),1.84
7,COCCCn1c(Cc2csc(Nc3cccc(Cl)c3)n2)nnc1SCC(=O)OC1CCCCC1,5.59
8,COc1ccc(CCNC(=O)COC(=O)/C=C/c2cccs2)cc1OC,-1.3
9,COc1ccccc1CCNC(=O)C1CCN(C(=O)/C=C/c2ccccc2)CC1,2
10,CCCCNC(=O)CSc1nc2ccc(NC(=O)CSc3nnc(N)s3)cc2s1,-1.96
11,CC(C)CCOc1ccc(C(=O)C[N+]2(C)CCOCC2)cc1,1.5
12,O=C(c1ccc(CS(=O)(=O)c2ccccc2)o1)N1CCN(c2ccccc2)CC1,-1.02
13,COC(=O)C1=C(C)N(Cc2ccccc2)C(=NCCCOC(C)C)N[C@H]1c1ccccc1,-3.67
14,CC1(C)CC(N2CCN(C(c3ccccc3)c3ccccc3)CC2)=CC(=[N+]2CCCCC2)C1,-2.53
15,S=C(Nc1cccnc1)Nc1ccccn1,-1.6
16,CC1(C)Oc2ccc3ccc(=O)oc3c2/C(=C/NCCO)C1=O,-2.48
17,NS(=O)(=O)c1cc(C(=O)OCC(=O)NNC(=O)c2ccccc2)ccc1Cl,5.01
18,O=C1c2oc3ccccc3c(=O)c2C(c2cccc(O)c2)N1c1ccccn1 (centres undefined),3.41
19,CSc1nnc(SCc2nc3sc(C(=O)O)c(C)c3c(=O)[nH]2)s1,-3.34
20,CCn1c(SCC(=O)Nc2cccc(F)c2)nnc1-c1cc2cc(Br)ccc2o1,6.96
21,CCOC(=O)c1ccc(NC(=O)CSc2ncccn2)cc1,1.35
22,Cc1ccc(CCCOC(=O)C[N+]2(C)CCCCC2)cc1,0.55
23,C[N+](C)(CCCCCC[N+](C)(C)CCCN1C(=O)c2cccc3cccc(c23)C1=O)CCCN1C(=O)c2cccc3cccc(c23)C1=O,1.2
24,CC(Oc1ccc(F)cc1)C(=O)Nc1cc(S(=O)(=O)N2CCOCC2)ccc1N1CCN(C)CC1 (centres undefined),-3.61
25,C=CC1=C(C(=O)O)N2C(=O)[C@@H](NC(=O)/C(=N/OCC(=O)O)c3csc(N)n3)[C@H]2SC1,-3.4
26,O=C(COC(=O)c1cnc(Cl)c(Cl)c1)NCc1ccco1,0.62
27,Cc1ccc(C(=O)N/N=C\c2cc(Br)c(Br)o2)cn1,2.94

row,Structure (SMILES),inhibition [%]
1,CC(C)c1ccc(/C=C2\NC(=O)NC2=O)cc1,-1.04
2,CC[n+]1cc(C)ccc1/C=C/c1ccc(N(C)C)cc1,-2.09
3,CS(=O)(=O)c1ccc2c(c1)SC1=NC(=O)/C(=C/c3ccco3)C(=N)N12,1.37
4,CC(=O)Nc1ccc(NC(=O)C2CCCN(S(=O)(=O)c3ccc(Cl)cc3)C2)cc1 (centres undefined),7.05
5,CCNC(=O)COC(=O)CCNC(=O)c1cccc(C)c1,-0.25
6,CC(=O)Nc1ccc(Nc2cc(C)nc(Nc3ccc(NC(C)=O)cc3)n2)cc1,4.81
7,CCCCCCCC[n+]1cccc(C(=O)N2c3c(nc(N)[nH]c3=O)NC(C)C2C)c1 (centres undefined),-1.86
8,C[n+]1ccc(C(=O)NCc2ccccc2)cc1,-2.62
9,CCN1C(=NCCc2cccnc2)N[C@@H](c2ccccc2)[C@H](C(=O)OC)[C@H]1C,-0.96
10,O=C(Nc1cccc(-c2nc3ccccc3[nH]2)c1)c1ccc(C(=O)Nc2cccc(-c3nc4ccccc4[nH]3)c2)cc1,-1.03
11,CC(/C=C/c1ccccc1)=N\NC(=O)C1CC1(C)c1ccccc1 (centres undefined),1.23
12,Cc1cc2c(cc1C)[n+](C)cn2CC(O)COCC1CC=CCC1 (centres undefined),4.84
13,Cc1csc(SCC(=O)Nc2sccc2C#N)n1,-2.94
14,COc1ccc(C)cc1NC(=O)CCCN1C(=O)NC(C)(C)C1=O,2.69
15,CCN(CC)CCCNC(=O)CCn1nc(-c2ccc(Cl)cc2)ccc1=O,-0.02
16,N#Cc1ncc(C(F)(F)F)cc1Oc1cccnc1,-2.52
17,C[N+]1(CCNC(=O)/C=N/O)CCCCC1,2.37
18,CSc1nnc(-c2ccncc2)n1CCCN1CCCC1=O,2.58
19,C[N+]1(CC(O)COc2ccccc2)CCN(C(=O)c2ccc([N+](=O)[O-])cc2)CC1 (centres undefined),-0.77
20,CCCc1nc(-c2cc3cc(C)ccc3[nH]c2=O)no1,-1.41
21,CCN1C(=NCc2ccc(OC)cc2)N[C@@H](CCc2ccccc2)[C@H](C(=O)NCc2ccc(OC)cc2)[C@H]1C,2.26
22,CCS(=O)(=O)c1ccc(-c2cccc(NC(=O)c3ccc(Br)o3)c2)nn1,-1.58
23,COc1ccc(Cc2nnc(NC(=O)c3ccc(OC)cc3OC)s2)cc1,2.26
24,Cc1nnc(N/N=C/c2ccccn2)[nH]c1=O,3.44
25,COc1ccccc1-c1noc(CSc2nc(C)cc(=O)[nH]2)n1,-1.99
26,N#Cc1ccccc1CN1C(=O)S/C(=C/c2cccn2-c2cccc(C(=O)O)c2)C1=O,-1.19
27,CC[n+]1c(C)n(-c2ccccc2)c2ccc(NC(C)=O)cc21,-1.23
